Among the data in PubChem BioAssay AID1476 (National Center for Advancing Translational Sciences (NCATS), 2009) are max response, negative = inhibition and Potency values, retold here.

The structures appear in SMILES notation. Among all 200,000 compounds or so, about 4,500 (2.2%) were called active. Inconclusive results (about 12%) are left out. Calls follow the shape of the dose curve; as a rule, active = well fitted inhibition curve with a large enough effect; inconclusive = small, poorly fitted or top-dose-only effect, or effect the other way; inactive = flat fitted curve, though single readings scatter. The full list was thinned out, with actives kept by preference.
Potency is read from the fitted curve at half-maximal effect.

Chain of Cruzipain (Trypanosoma cruzi) (P25779 123-467 limits assumed): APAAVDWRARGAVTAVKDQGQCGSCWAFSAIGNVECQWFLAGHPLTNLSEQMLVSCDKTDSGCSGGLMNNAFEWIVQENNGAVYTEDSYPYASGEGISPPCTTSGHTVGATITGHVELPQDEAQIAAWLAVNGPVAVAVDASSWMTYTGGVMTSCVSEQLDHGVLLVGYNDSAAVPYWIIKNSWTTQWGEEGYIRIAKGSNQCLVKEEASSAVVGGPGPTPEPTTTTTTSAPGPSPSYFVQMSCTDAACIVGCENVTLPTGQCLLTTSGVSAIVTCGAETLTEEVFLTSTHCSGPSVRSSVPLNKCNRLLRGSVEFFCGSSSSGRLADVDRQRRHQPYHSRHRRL

The assay addresses Cruzipain (Trypanosoma cruzi) (UniProt P25779). The experiment in a line: qHTS Assay for Promiscuous and Specific Inhibitors of Cruzain (without detergent). Also: nearly all actives have a fitted effect of over 40% in size. As to conditions: purified cruzain, Z-FR-AMC fluorescence, no detergent. As to the method:
Cruzain is a cysteine protease from the tropical parasite Trypanosoma cruzi. Dual qHTS experiment was performed against the NCGC compound collection in order to 1) identify novel inhibitors of the enzyme and 2) profile the compound collection for promiscuous inhibitors operating via colloidal aggregation (by performing detergent-free and detergent-containing comparison screens). Cruzain was assayed by the use of fluorogenic coumarin-based substrate Z-FR-AMC: proteolytic cleavage releases AMC, whose fluorescence is measured at 360 nm excitation and 450 nm emission. Purified cruzain was supplied by the labs of Prof. James McKerrow and Brian Shoichet, UC San Francisco.
This assay had 0.00005% Triton X-100 concentration. See also releated assay "qHTS Assay for Promiscuous and Specific Inhibitors of Cruzain (with detergent)" with 0.01% Triton X-100.
See following references for additional details:
Assay Provider: Shoichet, Brian; University of California, San Fancisco
Screening Center PI: Austin, C.P.
Screening Center: NIH Chemical Genomics Center [NCGC]
Buffer: 100 mM Sodium Acetate, pH 5.5, 5 mM DTT, Triton X-100 concentration: 0.01%.
Buffer in columns 3 and 4 as negative control (no enzyme).
Substrate solution: 2 uM final concentration of Z-FR-AMC (catalog number I-1160, Bachem) dispensed throughout the plate.
Enzyme: 1.5 nM Cruzain final concentration in columns 1, 2, 5-48. Column 1 is neutral (100% activity). Column 2 contained titration of covalent inhibitor K11777, starting concentration 1 mM, then 1:2 dilution in duplicate).
Three uL of enzyme or buffer were dispensed to 1536-well Greiner black solid bottom plates. Compounds and controls (23 nL) were transferred via Kalypsys PinTool. The plates were incubated for 15 min at room temperature, and then 1 uL of substrate solution was added to start the reaction. The plates were immediately transferred to and read 4 times every 30 seconds for 2 min on ViewLux High-throughput CCD imager (Perkin-Elmer) using 360 nm excitation and 450 nm emission fluorescence protocol. The fluorescence intensity difference between the third and the first time points (time lapse of 60 seconds) was used to compute reaction progress.
For orientation: Quantitative high-throughput screening tests each substance at several concentrations.
For `O=C(Nc1ccc2nc(SCC(=O)N3CCc4ccccc43)sc2c1)c1ccccc1F`, the max response, negative = inhibition was -3.59% (inactive).

Consider `Cc1cc(C(=O)CSc2nc(N)cc(=O)[nH]2)c(C)n1CCc1ccc(Cl)cc1`, for which the Potency was 12.6 µM (active).

As to `Cc1oc(-c2ccccc2F)nc1CN1CCC(C(=O)NCCc2ccc(Cl)cc2)CC1`, the max response, negative = inhibition was 1.36% (inactive).

Regarding `O=C(c1ccccc1)N1CCN(c2ccc([N+](=O)[O-])c(NCc3ccco3)c2)CC1`, the max response, negative = inhibition is -12.2% (inactive).

For `O=C(Nc1ccc(O)c(-c2nc3ccccc3o2)c1)c1ccc(-c2cccc(Cl)c2)o1`, the max response, negative = inhibition is 1.11% (inactive).

For the compound `O=C(NC(=S)Nc1ccc2oc(=O)ccc2c1)c1ccc(-c2cccc(Cl)c2Cl)o1`, the Potency is 5.01 µM (active).

For `Cc1cccc(C)c1NC(=O)CSc1ccc([N+](=O)[O-])cn1`, the max response, negative = inhibition was -1.59% (inactive).

For `COc1cc(CN(CC2CCCO2)C(=O)c2ccccc2F)cc(OC)c1OC` (centres undefined), the max response, negative = inhibition is 17.1% (inactive).

`CC(=O)c1c(O)c(C)c(O)c(Cc2c(O)c3c(c(C(=O)/C=C\c4ccccc4)c2O)OC(C)(C)C=C3)c1O`: the max response, negative = inhibition is 23.6% (inactive).

Turning to `CCC(=O)N1CCc2cc(S(=O)(=O)NC(C(=O)NCCc3ccc(C)cc3)C(C)C)ccc21` (centres undefined), the max response, negative = inhibition was -12.9% (inactive).

With `Cc1ccc(S(=O)(=O)N2CC(=O)Nc3ccccc32)cc1C`, the max response, negative = inhibition was 2.47% (inactive).

Consider `COc1ccccc1NC(=O)CCC(=O)N1CC(C)Oc2ccc(C)cc21` (centres undefined), for which the max response, negative = inhibition is -1.12% (inactive).

In the case of `COC(=O)Cc1ccc(NC(=S)NCc2ccc(Cl)cc2)cc1`, the max response, negative = inhibition is -2.73% (inactive).

For `CCc1nn(CC(=O)N2CCN(c3cccc(C(F)(F)F)c3)CC2)c(=O)c2cc3occc3n12`, the max response, negative = inhibition was -20.3% (inactive).

In the case of `COc1cc(OC)c(NC(=O)c2c3c(nn2C)-c2ccccc2SC3)cc1Cl`, the max response, negative = inhibition was -6.8% (inactive).

Take `COC(=O)c1sccc1N/N=C(\C)c1ccc(F)c(Cl)c1`: the Potency is 20 µM (active).

`Nc1c(C(=O)NCc2ccccc2)nnn1Cc1cccc(Cl)c1`: the max response, negative = inhibition is -27.5% (inactive).

In the case of `CN(C(=O)c1ccc2c(c1)N(Cc1cccc(Cl)c1)C(=O)c1ccccc1S2=O)C1CCCCC1` (centres undefined), the max response, negative = inhibition was -3.62% (inactive).

For `CCS(=O)(=O)N1CCc2cc(C(=O)NCc3ccc(OC)cc3)ccc21`, the max response, negative = inhibition was -7.6% (inactive).

For `O=C(COc1ccccc1F)OCc1cc(=O)n2nc(C3CCCCC3)sc2n1`, the max response, negative = inhibition was -11.4% (inactive).

As for `O=C(COC(=O)c1c2c(nc3ccccc13)/C(=C\c1cccs1)CCC2)Nc1ccccc1Cl`, the Potency is 31.6 µM (active).

For `COC(=O)COc1ccc2oc(=O)cc(C)c2c1`, the max response, negative = inhibition is -6.25% (inactive).

As to `Cn1nnc2c(N3CCN(c4ccccc4)CC3)ncnc21`, the max response, negative = inhibition was -1.23% (inactive).

Turning to `COc1cccc(NC(=O)Cn2c(=O)cc(C)c3c(C)nn(-c4cccc(F)c4)c32)c1`, the max response, negative = inhibition was -8.29% (inactive).

Regarding `CCCCSc1ncnc2c1sc1nc(N3CCOCC3)c3c(c12)CCCC3`, the max response, negative = inhibition is 3.5% (inactive).

For the compound `CCOCCCNC(=O)c1ccc2nc(CCc3ccccc3)oc2c1`, the max response, negative = inhibition is -6.83% (inactive).

For `Cc1cccc(NC(=O)/C(=C\c2ccco2)NC(=O)c2ccccc2)c1`, the max response, negative = inhibition is 4.33% (inactive).

For the compound `Cc1ccc(-c2nc(-c3cccnc3)sc2CC(=O)Nc2ccc(C)c(Cl)c2)cc1`, the Potency was 25.1 µM (active).

With `Cc1ccc(-n2c(SCC(=O)Nc3ncc(Cl)cc3Cl)nc3ccccc32)cc1`, the Potency was 20 µM (active).

`Cc1cc(C)cc(NC(=O)CSc2oc(-c3ccccc3)nc2S(=O)(=O)c2ccc(Cl)cc2)c1`: the max response, negative = inhibition is -6.39% (inactive).

Consider `Cc1ccc(OCCSc2nc(C)c(Cc3ccccc3)c(=O)[nH]2)cc1`, for which the max response, negative = inhibition was -1.11% (inactive).

As for `Cc1ccccc1OC/C(O)=C(\C#N)c1nc2ccccc2[nH]1`, the Potency was 20 µM (active).

Regarding `Cc1ccc(NC(=O)COc2ccc(-n3ccnc3)cc2)cc1Cl`, the max response, negative = inhibition is 3.27% (inactive).

Turning to `COc1ccc(S(=O)(=O)N(C)CC(=O)Nc2ccc3c(c2)OCCO3)cc1OC`, the max response, negative = inhibition was -3.41% (inactive).

Regarding `CC(=O)c1c(C)[nH]c(C(=O)OCC(=O)Nc2sc3c(c2C#N)CCCC3)c1C`, the max response, negative = inhibition is 11.6% (inactive).

For `Cc1nn(C)cc1C(=O)NNC(=S)Nc1ccc(Cl)cc1`, the max response, negative = inhibition is -0.36% (inactive).

As to `CNC(=S)N/N=C/c1ccc(OCc2ccccc2)c(Br)c1`, the Potency was 25.1 µM (active).

For `c1ccc2[nH]c(-c3nc4ccccc4[nH]3)nc2c1`, the max response, negative = inhibition is 9% (inactive).

As to `Cc1ccc(C(=O)CC2(O)C(=O)N(CCc3ccccc3)c3ccc(Br)cc32)cc1` (centres undefined), the max response, negative = inhibition was 7.97% (inactive).

Consider `O=C(c1ccccc1F)N1CCC(c2nc3c(nnn3Cc3cccc(F)c3)c(=O)[nH]2)CC1`, for which the max response, negative = inhibition was -6.41% (inactive).

Consider `Cc1ccc(OCCCC(=O)Nc2ccc(N3CCOCC3)cc2)cc1`, for which the max response, negative = inhibition was -0.526% (inactive).

In the case of `CC(C)c1ccc(Cn2c(COc3ccccc3)nc3ccccc32)cc1`, the max response, negative = inhibition was -13.5% (inactive).

Regarding `Cc1ccc(C)c(S(=O)(=O)c2nnn3c2nc(N2CCOCC2)c2sccc23)c1`, the max response, negative = inhibition was 0.86% (inactive).

`Cc1ccc(C(=O)Nc2nnc(-c3cccs3)s2)cc1C`: the Potency was 15.8 µM (active).
